Data from paper PMC7862700, “An all-to-all approach to the identification of sequence-specific readers for epigenetic DNA modifications on cytosine”.

Tests used:
Assay in all cases: DAPPL (digital affinity profiling via proximity ligation, sequencing); 10 mM Tris-HCl pH 7.5, 50 mM NaCl, 1 mM DTT, 4% glycerol, room temperature, 30 min; GST-TFs on glutathione beads, 16-mer random dsDNA library, 0.1% formaldehyde crosslink after washing; high values mean tight binding
FEV = target: T1, FEV (Homo sapiens, UniProt Q99581 1-238); conditions: protein: recombinant; tags: N-terminal GST; dsDNA, one strand shown
T1 sequence: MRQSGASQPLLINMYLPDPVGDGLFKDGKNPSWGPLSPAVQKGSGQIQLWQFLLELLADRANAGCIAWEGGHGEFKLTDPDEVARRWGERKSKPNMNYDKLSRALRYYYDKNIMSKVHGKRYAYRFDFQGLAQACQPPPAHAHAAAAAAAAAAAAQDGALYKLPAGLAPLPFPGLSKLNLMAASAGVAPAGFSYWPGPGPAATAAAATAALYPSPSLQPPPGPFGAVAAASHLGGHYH
How it was run: (§1)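 GST fusions of human transcription factors were expressed in yeast and captured with glutathione beads. Once given DNA barcodes and pooled alongside a tag-only sample, they were incubated for 30 min at room temperature with 200 nmole of a random double-stranded 16-mer DNA library in Tris/NaCl/DTT/glycerol buffer, then washed, crosslinked (0.1% formaldehyde), proximity-ligated, PCR-amplified and sequenced on an Illumina NextSeq500. The binding signal of each hexamer is its read frequency for a factor divided by its frequency for the tag-only sample.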

ETV5 = ETV5 (Homo sapiens, UniProt P41161 1-510); conditions: protein: recombinant; tags: N-terminal GST; dsDNA, one strand shown
Sequence of ETV5 (P41161 whole entry): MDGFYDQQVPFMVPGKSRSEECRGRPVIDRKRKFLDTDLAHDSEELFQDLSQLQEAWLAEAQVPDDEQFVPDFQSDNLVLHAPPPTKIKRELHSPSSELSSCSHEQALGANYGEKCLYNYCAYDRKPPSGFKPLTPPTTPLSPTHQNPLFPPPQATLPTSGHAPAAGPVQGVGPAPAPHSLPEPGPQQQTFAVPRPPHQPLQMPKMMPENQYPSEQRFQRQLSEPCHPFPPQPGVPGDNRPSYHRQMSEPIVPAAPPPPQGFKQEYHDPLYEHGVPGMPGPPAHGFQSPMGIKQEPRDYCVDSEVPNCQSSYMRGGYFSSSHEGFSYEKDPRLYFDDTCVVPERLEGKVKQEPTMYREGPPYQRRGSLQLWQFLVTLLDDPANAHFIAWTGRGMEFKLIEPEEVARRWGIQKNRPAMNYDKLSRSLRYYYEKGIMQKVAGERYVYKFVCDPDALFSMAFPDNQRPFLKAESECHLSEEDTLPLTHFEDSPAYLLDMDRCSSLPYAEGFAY
How it was run: as §1

HSF1 = HSF1 (Homo sapiens, UniProt Q00613 1-529); conditions: protein: recombinant; tags: N-terminal GST; chain copies: 3; dsDNA, one strand shown
Sequence of HSF1 (Q00613 whole entry): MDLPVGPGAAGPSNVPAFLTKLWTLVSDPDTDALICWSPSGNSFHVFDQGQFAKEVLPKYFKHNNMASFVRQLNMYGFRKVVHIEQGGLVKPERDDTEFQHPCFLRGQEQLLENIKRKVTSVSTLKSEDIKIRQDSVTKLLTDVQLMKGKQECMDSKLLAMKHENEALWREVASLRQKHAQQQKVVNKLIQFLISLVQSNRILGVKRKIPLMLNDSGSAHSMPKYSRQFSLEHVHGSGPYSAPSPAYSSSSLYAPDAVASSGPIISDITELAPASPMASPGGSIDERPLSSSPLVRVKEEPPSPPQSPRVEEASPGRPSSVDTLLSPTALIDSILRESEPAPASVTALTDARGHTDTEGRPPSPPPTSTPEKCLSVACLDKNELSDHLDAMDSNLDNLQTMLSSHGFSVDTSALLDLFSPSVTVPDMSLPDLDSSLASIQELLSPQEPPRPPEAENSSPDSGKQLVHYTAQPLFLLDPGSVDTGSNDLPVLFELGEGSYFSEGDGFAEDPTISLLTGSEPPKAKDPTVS
How it was run: as §1

SPIC = target: T2, SPIC (Homo sapiens, UniProt Q8N5J4 1-248); conditions: protein: recombinant; tags: N-terminal GST; dsDNA, one strand shown
T2 sequence: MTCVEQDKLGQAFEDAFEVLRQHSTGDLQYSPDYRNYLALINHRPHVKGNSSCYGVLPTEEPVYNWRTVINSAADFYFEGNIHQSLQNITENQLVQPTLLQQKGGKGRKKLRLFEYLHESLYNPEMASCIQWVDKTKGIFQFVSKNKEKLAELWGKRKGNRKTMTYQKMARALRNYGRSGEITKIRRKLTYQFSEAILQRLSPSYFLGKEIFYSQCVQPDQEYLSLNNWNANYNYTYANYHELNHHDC
How it was run: as §1

ELF4 = ELF4 (Homo sapiens, UniProt Q99607 1-663); conditions: protein: recombinant; tags: N-terminal GST; dsDNA, one strand shown
Sequence of ELF4 (Q99607 whole entry): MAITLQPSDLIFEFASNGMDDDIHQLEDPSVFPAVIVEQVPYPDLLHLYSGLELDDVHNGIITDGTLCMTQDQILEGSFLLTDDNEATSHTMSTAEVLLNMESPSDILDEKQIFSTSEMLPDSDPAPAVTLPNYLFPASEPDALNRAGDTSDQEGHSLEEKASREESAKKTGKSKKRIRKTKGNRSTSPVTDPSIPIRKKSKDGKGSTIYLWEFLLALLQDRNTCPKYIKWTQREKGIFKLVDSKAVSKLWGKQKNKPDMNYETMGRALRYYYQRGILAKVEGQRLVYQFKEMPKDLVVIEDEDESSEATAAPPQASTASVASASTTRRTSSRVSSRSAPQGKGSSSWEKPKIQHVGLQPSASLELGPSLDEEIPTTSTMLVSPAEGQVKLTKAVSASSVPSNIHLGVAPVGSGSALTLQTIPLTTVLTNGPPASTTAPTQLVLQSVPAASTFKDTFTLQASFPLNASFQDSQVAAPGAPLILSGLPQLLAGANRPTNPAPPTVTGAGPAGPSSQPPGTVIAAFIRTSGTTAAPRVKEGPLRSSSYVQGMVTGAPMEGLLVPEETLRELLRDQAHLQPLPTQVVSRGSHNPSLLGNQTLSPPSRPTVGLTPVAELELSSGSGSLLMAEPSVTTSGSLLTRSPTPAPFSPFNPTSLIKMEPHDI
How it was run: as §1

ELK4 = target: T3, ELK4 (Homo sapiens, UniProt P28324-2 1-405); conditions: protein: recombinant; tags: N-terminal GST; dsDNA, one strand shown
T3 sequence: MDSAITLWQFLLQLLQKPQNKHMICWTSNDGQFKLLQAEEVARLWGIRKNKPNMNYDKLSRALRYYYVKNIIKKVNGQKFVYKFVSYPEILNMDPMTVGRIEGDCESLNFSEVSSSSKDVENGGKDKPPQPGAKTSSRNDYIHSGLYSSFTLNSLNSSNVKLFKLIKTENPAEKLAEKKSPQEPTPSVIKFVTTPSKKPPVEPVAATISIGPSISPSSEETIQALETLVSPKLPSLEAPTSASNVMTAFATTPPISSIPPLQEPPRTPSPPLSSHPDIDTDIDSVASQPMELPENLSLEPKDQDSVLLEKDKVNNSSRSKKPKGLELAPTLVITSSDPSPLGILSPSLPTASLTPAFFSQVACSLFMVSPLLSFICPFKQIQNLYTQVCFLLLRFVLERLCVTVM
How it was run: as §1

ETV2 = target: T4, ETV2 (Homo sapiens, UniProt O00321 1-342); conditions: protein: recombinant; tags: N-terminal GST; dsDNA, one strand shown
T4 sequence: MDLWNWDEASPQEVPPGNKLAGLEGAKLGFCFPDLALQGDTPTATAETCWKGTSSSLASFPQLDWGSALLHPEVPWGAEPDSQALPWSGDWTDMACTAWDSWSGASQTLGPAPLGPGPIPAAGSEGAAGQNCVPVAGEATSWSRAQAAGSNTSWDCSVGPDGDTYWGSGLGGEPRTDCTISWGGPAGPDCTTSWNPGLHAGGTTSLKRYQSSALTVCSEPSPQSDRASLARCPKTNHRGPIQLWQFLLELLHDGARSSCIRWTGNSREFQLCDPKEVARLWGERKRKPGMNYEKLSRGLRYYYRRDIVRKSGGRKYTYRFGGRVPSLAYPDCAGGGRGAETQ
How it was run: as §1

ELF3 = target: T5, ELF3 (Homo sapiens, UniProt P78545 1-371); conditions: protein: recombinant; tags: N-terminal GST; dsDNA, one strand shown
T5 sequence: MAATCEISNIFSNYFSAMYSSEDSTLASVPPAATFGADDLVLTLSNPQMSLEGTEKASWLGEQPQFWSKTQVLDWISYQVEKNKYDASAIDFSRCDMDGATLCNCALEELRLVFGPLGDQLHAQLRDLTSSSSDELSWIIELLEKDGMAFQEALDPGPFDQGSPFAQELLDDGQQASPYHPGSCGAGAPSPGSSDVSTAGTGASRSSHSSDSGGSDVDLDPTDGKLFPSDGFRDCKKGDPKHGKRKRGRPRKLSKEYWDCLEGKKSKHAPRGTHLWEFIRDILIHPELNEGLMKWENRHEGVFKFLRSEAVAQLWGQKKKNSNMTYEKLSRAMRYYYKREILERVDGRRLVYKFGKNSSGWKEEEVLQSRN
How it was run: as §1

CRX = CRX (Homo sapiens, UniProt O43186 1-299); conditions: protein: recombinant; tags: N-terminal GST; dsDNA, one strand shown
Sequence of CRX (O43186 whole entry): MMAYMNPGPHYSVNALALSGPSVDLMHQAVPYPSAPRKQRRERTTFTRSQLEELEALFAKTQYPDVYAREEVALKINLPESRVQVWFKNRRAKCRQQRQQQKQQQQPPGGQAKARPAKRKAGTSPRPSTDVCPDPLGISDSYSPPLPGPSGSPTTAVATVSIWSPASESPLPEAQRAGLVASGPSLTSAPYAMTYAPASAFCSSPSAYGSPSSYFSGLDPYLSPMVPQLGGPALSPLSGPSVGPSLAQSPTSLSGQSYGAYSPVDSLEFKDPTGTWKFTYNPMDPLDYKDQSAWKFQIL
How it was run: as §1

ETV1 = ETV1 (Homo sapiens, UniProt P50549 1-477); conditions: protein: recombinant; tags: N-terminal GST; dsDNA, one strand shown
Sequence of ETV1 (P50549 whole entry): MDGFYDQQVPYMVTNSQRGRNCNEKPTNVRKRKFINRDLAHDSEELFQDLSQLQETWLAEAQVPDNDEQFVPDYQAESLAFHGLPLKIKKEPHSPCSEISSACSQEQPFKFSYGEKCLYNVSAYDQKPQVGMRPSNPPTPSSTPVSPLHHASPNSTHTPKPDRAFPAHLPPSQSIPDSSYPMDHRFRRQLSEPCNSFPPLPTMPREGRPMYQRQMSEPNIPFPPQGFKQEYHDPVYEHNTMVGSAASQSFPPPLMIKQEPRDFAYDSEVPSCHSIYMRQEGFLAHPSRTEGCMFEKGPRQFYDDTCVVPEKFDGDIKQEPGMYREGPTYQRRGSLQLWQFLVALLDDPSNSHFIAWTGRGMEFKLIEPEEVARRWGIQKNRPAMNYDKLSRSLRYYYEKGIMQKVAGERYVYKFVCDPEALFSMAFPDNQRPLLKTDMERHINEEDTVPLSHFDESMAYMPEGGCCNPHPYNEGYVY
How it was run: as §1

Row | Sequence | binding signal (FEV) | binding signal (ETV5) | binding signal (HSF1) | binding signal (SPIC) | binding signal (ELF4) | binding signal (ELK4) | binding signal (ETV2) | binding signal (ELF3) | binding signal (CRX) | binding signal (ETV1)
1 | TTCAAC | 1.29 fold enrichment (6-mer frequency, TF over GST control) | 1.29 fold enrichment (6-mer frequency, TF over GST control) | 1.14 fold enrichment (6-mer frequency, TF over GST control) | 1.24 fold enrichment (6-mer frequency, TF over GST control) | 1.28 fold enrichment (6-mer frequency, TF over GST control) | 1.33 fold enrichment (6-mer frequency, TF over GST control) | 1.31 fold enrichment (6-mer frequency, TF over GST control) | 1.38 fold enrichment (6-mer frequency, TF over GST control) | 1.15 fold enrichment (6-mer frequency, TF over GST control) | 1.35 fold enrichment (6-mer frequency, TF over GST control)
2 | ATCGAT | 1.02 fold enrichment (6-mer frequency, TF over GST control) | 1.17 fold enrichment (6-mer frequency, TF over GST control) | 1.26 fold enrichment (6-mer frequency, TF over GST control) | 1.2 fold enrichment (6-mer frequency, TF over GST control) | 1.17 fold enrichment (6-mer frequency, TF over GST control) | 1.23 fold enrichment (6-mer frequency, TF over GST control) | 1.08 fold enrichment (6-mer frequency, TF over GST control) | 1.19 fold enrichment (6-mer frequency, TF over GST control) | 1.25 fold enrichment (6-mer frequency, TF over GST control) | 1.07 fold enrichment (6-mer frequency, TF over GST control)
3 | CACGCT | 1.32 fold enrichment (6-mer frequency, TF over GST control) | 1.34 fold enrichment (6-mer frequency, TF over GST control) | 1.19 fold enrichment (6-mer frequency, TF over GST control) | 1.23 fold enrichment (6-mer frequency, TF over GST control) | 1.43 fold enrichment (6-mer frequency, TF over GST control) | 1.36 fold enrichment (6-mer frequency, TF over GST control) | 1.27 fold enrichment (6-mer frequency, TF over GST control) | 1.4 fold enrichment (6-mer frequency, TF over GST control) | 1.17 fold enrichment (6-mer frequency, TF over GST control) | 1.34 fold enrichment (6-mer frequency, TF over GST control)
4 | CCTAAT | 1.32 fold enrichment (6-mer frequency, TF over GST control) | 1.31 fold enrichment (6-mer frequency, TF over GST control) | 1.75 fold enrichment (6-mer frequency, TF over GST control) | 1.33 fold enrichment (6-mer frequency, TF over GST control) | 1.26 fold enrichment (6-mer frequency, TF over GST control) | 1.24 fold enrichment (6-mer frequency, TF over GST control) | 1.44 fold enrichment (6-mer frequency, TF over GST control) | 1.52 fold enrichment (6-mer frequency, TF over GST control) | 2.61 fold enrichment (6-mer frequency, TF over GST control) | 1.38 fold enrichment (6-mer frequency, TF over GST control)
5 | GCTTTA | 1.04 fold enrichment (6-mer frequency, TF over GST control) | 1.06 fold enrichment (6-mer frequency, TF over GST control) | 1.25 fold enrichment (6-mer frequency, TF over GST control) | 1.13 fold enrichment (6-mer frequency, TF over GST control) | 1.14 fold enrichment (6-mer frequency, TF over GST control) | 1.2 fold enrichment (6-mer frequency, TF over GST control) | 1.16 fold enrichment (6-mer frequency, TF over GST control) | 1.13 fold enrichment (6-mer frequency, TF over GST control) | 1.81 fold enrichment (6-mer frequency, TF over GST control) | 1.06 fold enrichment (6-mer frequency, TF over GST control)
6 | CTACTC | 1.37 fold enrichment (6-mer frequency, TF over GST control) | 1.35 fold enrichment (6-mer frequency, TF over GST control) | 1.32 fold enrichment (6-mer frequency, TF over GST control) | 1.21 fold enrichment (6-mer frequency, TF over GST control) | 1.37 fold enrichment (6-mer frequency, TF over GST control) | 1.41 fold enrichment (6-mer frequency, TF over GST control) | 1.38 fold enrichment (6-mer frequency, TF over GST control) | 1.32 fold enrichment (6-mer frequency, TF over GST control) | 1.28 fold enrichment (6-mer frequency, TF over GST control) | 1.32 fold enrichment (6-mer frequency, TF over GST control)
7 | TATAGT | 1.03 fold enrichment (6-mer frequency, TF over GST control) | 1.11 fold enrichment (6-mer frequency, TF over GST control) | 1.07 fold enrichment (6-mer frequency, TF over GST control) | 1.09 fold enrichment (6-mer frequency, TF over GST control) | 1.03 fold enrichment (6-mer frequency, TF over GST control) | 1.31 fold enrichment (6-mer frequency, TF over GST control) | 1.12 fold enrichment (6-mer frequency, TF over GST control) | 1.28 fold enrichment (6-mer frequency, TF over GST control) | 1.34 fold enrichment (6-mer frequency, TF over GST control) | 1.11 fold enrichment (6-mer frequency, TF over GST control)
8 | TTCTTA | 1.32 fold enrichment (6-mer frequency, TF over GST control) | 1.33 fold enrichment (6-mer frequency, TF over GST control) | 1.85 fold enrichment (6-mer frequency, TF over GST control) | 1.71 fold enrichment (6-mer frequency, TF over GST control) | 1.41 fold enrichment (6-mer frequency, TF over GST control) | 1.5 fold enrichment (6-mer frequency, TF over GST control) | 1.36 fold enrichment (6-mer frequency, TF over GST control) | 1.47 fold enrichment (6-mer frequency, TF over GST control) | 2.21 fold enrichment (6-mer frequency, TF over GST control) | 1.36 fold enrichment (6-mer frequency, TF over GST control)
